Source: ChEMBL document CHEMBL3988442, “University of Dundee, Small-Polar-MMV Screening Library” (2021)
Out of some 48,000 compounds screened, about 13,000 (27%) showed an effect of 50% or more. The list shows a part of the results.

What follows are compounds tested on Wolbachia pipientis (assay: Anti-Wolbachia Cell-Based Screen). Settings: 5 µM.
Format: functional
Design: scale not given: in the data most compounds retested in dose-response had high values
In the case of COCCN1CCC(NCc2cccnc2)C1 (stereo not drawn), the “Percent Effect” value is reported as -0.4239%.
For CCCNC(=O)C1CCCN(Cc2ccc(-n3cncn3)c(C)c2)C1 (stereo not drawn), the “Percent Effect” value was 5.039%.
In the case of Cc1ccsc1CN(C)c1nc2c(cnn2C(C)(C)C)c(=O)[nH]1, the “Percent Effect” value is reported as -15.84%.
For CS(=O)(=O)NC[C@]12COC[C@H]1CN(C(=O)c1ccccc1)C2, the “Percent Effect” value was 7.31%.
With COc1ccc(F)c(CN2CCC(c3cc(O)nc(C)n3)C2)c1.O=C(O)CC(O)(CC(=O)O)C(=O)O (stereo not drawn) the “Percent Effect” value was -11.82%.
For NC(=O)NCC1CCCCN1C(=O)c1cccc(C(F)(F)F)c1 (stereo not drawn), the “Percent Effect” value was 3.602%.
Cc1cc(C)c(CNC(=O)NCCc2cccnc2)c(=O)[nH]1 was tested, and the “Percent Effect” value was -5.274%.
In the case of CCc1nc(NC2CCCN(C(=O)c3cccs3)C2)c2cnn(C)c2n1 (stereo not drawn), the “Percent Effect” value is reported as 96.59%.
In the case of COCCN1CCC(CN(C)c2nc3c(s2)c(C)nn3C)C1 (stereo not drawn), the “Percent Effect” value is reported as -0.8373%.
With Cc1csc(CCNC(=O)c2ccc(N(C)C)c(F)c2)n1 the “Percent Effect” value was -10.73%.
In the case of Cc1cc(Br)oc1C(=O)N1CCCN(CC(N)=O)CC1, the “Percent Effect” value is reported as -7.615%.
In the case of O=C1COC2(CCN(Cc3ccco3)CC2)CN1Cc1cccnc1, the “Percent Effect” value is reported as 107.7%.
For Cc1ncncc1C(=O)N1CCCC(c2[nH]ncc2S(C)(=O)=O)C1 (stereo not drawn), the “Percent Effect” value was 130.2%.
For CCc1nc(C)c([C@H]2CN(C)C[C@@H]2C(=O)NCCc2cnccn2)[nH]1, the “Percent Effect” value was -9.925%.
With Cc1cc(CN(C)C(=O)C2CCCN(C(N)=O)C2)no1 (stereo not drawn) the “Percent Effect” value was 12.67%.
With O=c1n(CCNCc2cccc3ccccc23)nc2ccccn12 the “Percent Effect” value was 89.88%.
In the case of CC(=O)N(Cc1ncc(C)o1)C1CCN(Cc2sc(C)nc2C)C1 (stereo not drawn), the “Percent Effect” value is reported as 115.4%.
In the case of Cc1cnc(-c2nc(C3CCCN(Cc4ccccc4C)C3)no2)cn1.Cl (stereo not drawn), the “Percent Effect” value is reported as 93.62%.
O=C(NCCCO)Nc1cccc(I)c1 was tested, and the “Percent Effect” value was 5.16%.
NC(=O)c1cnn2c1NCC(CNCCc1ccco1)C2 (stereo not drawn) was tested, and the “Percent Effect” value was -4.106%.
For O=C(CCNC(=O)C1=Cc2ccccc2OC1)Nc1cccnc1, the “Percent Effect” value was -5.743%.
COc1ccc(CNC(=O)Nc2cccnc2N2CCCC2)cc1O was tested, and the “Percent Effect” value was 5.848%.
With CC(C)Cc1cc(C(=O)N2CCC(C(=O)N3CCOCC3)CC2)on1 the “Percent Effect” value was -1.733%.
With CN(Cc1cccnc1)C[C@@H]1OC[C@H]2CN(Cc3ccco3)CC[C@H]21.O=C(O)C(F)(F)F.O=C(O)C(F)(F)F.O=C(O)C(F)(F)F the “Percent Effect” value was 9.505%.
In the case of COc1ncccc1CNC(=O)C1=NN(c2ccccc2)C(=O)CN1, the “Percent Effect” value is reported as 17.13%.
For Cc1cc(CNC(=O)C2CCCN2C(=O)OC(C)(C)C)no1 (stereo not drawn), the “Percent Effect” value was -19.91%.
CCO[C@@H]1C[C@H]2CN(S(=O)(=O)c3cccs3)CCN2C1.O=C(O)C(F)(F)F was tested, and the “Percent Effect” value was -4.424%.
For COCCNC(=O)CN1CCCC1c1c(C)nn(C)c1Cl (stereo not drawn), the “Percent Effect” value was 87.98%.
For Cc1cc(CN2CC[C@H]3C(=O)N(c4cccnc4)CCO[C@H]3C2)no1, the “Percent Effect” value was -10.41%.
CCn1cnnc1CNC(=O)c1ccc(Br)cc1F was tested, and the “Percent Effect” value was -45.58%.
O=C(CN1CCc2ccccc2C1)NCc1ccco1 was tested, and the “Percent Effect” value was -0.1453%.
In the case of O=C(NCc1ccccc1CN1CCCC1=O)Nc1nccs1, the “Percent Effect” value is reported as -2.659%.
For CN(Cc1ccc2c(c1)OCO2)C(=O)c1ccc(=O)n(C)c1, the “Percent Effect” value was -0.4136%.
For O=C1CC(c2ccsc2)c2snc(C(=O)O)c2N1 (stereo not drawn), the “Percent Effect” value was -3.117%.
In the case of COCC(=O)N1CC[C@]2(O)CCN(Cc3ccsc3)C[C@@H]2C1, the “Percent Effect” value is reported as 113.5%.
Cc1c(C2CCCN(C(=O)OC(C)(C)C)C2)n2c(nc1=O)CCC2 (stereo not drawn) was tested, and the “Percent Effect” value was 101.7%.
For CC(C)c1nnc(NC(=O)CN2C(=O)c3ccccc3NC2C(C)C)s1 (stereo not drawn), the “Percent Effect” value was 94.59%.
With CCN(C(=O)Cc1ccc(NC(=O)NC2CC2)cc1)c1ccccc1 the “Percent Effect” value was -0.9902%.
CCN1C(=O)CC(c2cnn(C)c2)C12CCN(C(=O)C1CC=CC1)CC2 (stereo not drawn) was tested, and the “Percent Effect” value was -6.196%.
COc1ccnc(C(=O)N2CCCC(c3noc(C)n3)C2)c1 (stereo not drawn) was tested, and the “Percent Effect” value was -1.667%.
OCCN1CCc2[nH]nc(C(c3ccccc3)c3ccccc3)c2C1 was tested, and the “Percent Effect” value was 13.32%.
CSC1(CNC(=O)NCc2sccc2C)CCOCC1 was tested, and the “Percent Effect” value was -11.79%.
CC(CS(C)(=O)=O)N(C(=O)Nc1ccc(F)cc1F)C1CC1 (stereo not drawn) was tested, and the “Percent Effect” value was 2.637%.
In the case of Cc1cccc(C(=O)N2CCN(CCOC(C)C)CC2)n1, the “Percent Effect” value is reported as 2.598%.
For N#CCCN(Cc1ccco1)C(=O)c1ccc(OCC2CC2)cc1, the “Percent Effect” value was 40.98%.
In the case of CCNS(=O)(=O)C1CCN(C(=O)c2c(F)cc(F)cc2F)C1 (stereo not drawn), the “Percent Effect” value is reported as -5.983%.
In the case of CNS(=O)(=O)Cc1ccc(CNC(=O)Nc2cn[nH]c2)cc1, the “Percent Effect” value is reported as -4.432%.
With CN(C)C(=O)CS(=O)(=O)Cc1ccn(-c2cccc(F)c2)n1 the “Percent Effect” value was 3.991%.
For CN1CCCCC12Cc1ccccc1CN(C(=O)c1ccccc1)C2 (stereo not drawn), the “Percent Effect” value was 117.9%.
CCc1noc(C(C)N2CCN(CCN3CCCC3=O)CC2)n1 (stereo not drawn) was tested, and the “Percent Effect” value was 113.9%.
Cc1ccc(N2N=C(C(N)=O)S(=O)(=O)c3cccnc32)cc1 was tested, and the “Percent Effect” value was 70.93%.
With CC1c2ncc(CNC(=O)C3CC3)n2CCN1Cc1cnn(C)c1.O=C(O)C(F)(F)F.O=C(O)C(F)(F)F (stereo not drawn) the “Percent Effect” value was -12.81%.
For Cc1ccccc1-c1noc(-c2ccc(NCC3COCCO3)nc2)n1 (stereo not drawn), the “Percent Effect” value was 87.55%.
Cn1nc(COc2cccnc2)c2c1CCN(CC1CC1)C2.O=C(O)C(F)(F)F.O=C(O)C(F)(F)F was tested, and the “Percent Effect” value was 110.2281%.
For COc1c(F)ccc(C(=O)N2CC[C@H](CO)[C@@H](O)C2)c1F, the “Percent Effect” value was 0.1381%.
With O=C(O)C(F)(F)F.O=S1(=O)NC[C@H]2CCN(Cc3ccccc3)CC[C@H]21 the “Percent Effect” value was -3.468%.
For COCCC(=O)N1CCCCC1c1ccc(F)cc1 (stereo not drawn), the “Percent Effect” value was -2.369%.
For Cn1cc(C(=O)N2C[C@H]3C[C@H](Oc4ccccc4)C[C@H]3C2)cn1, the “Percent Effect” value was 96.44%.
For N#Cc1ccccc1N1CCN(C(=O)NCC(=O)N2CCCC2)CC1, the “Percent Effect” value was -1.371%.
CN(C(=O)c1ccc[nH]1)C1CCC(NC(=O)OC(C)(C)C)CC1 (stereo not drawn) was tested, and the “Percent Effect” value was -42.92%.
With Cc1ncc(CN(C)c2nc3c(cnn3C(C)(C)C)c(=O)[nH]2)s1 the “Percent Effect” value was 5.937%.
Cc1cnccc1N1CCCN(C(=O)CCCn2ccnc2C)CC1 was tested, and the “Percent Effect” value was -4.474%.
NC(=O)C1CN(C(=O)Nc2ccccc2N2CCCCCC2)CCO1 (stereo not drawn) was tested, and the “Percent Effect” value was 3.966%.
With Cc1nc(C)c(C)c(N2CCC(NCCOc3ccccc3)CC2)n1 the “Percent Effect” value was 8.772%.
CN(C)C(=O)N1CCN(Cc2nnc(C(C)(C)C)o2)CC1 was tested, and the “Percent Effect” value was 5.287%.
In the case of O=C(NC1CCCN(CCCc2ccccc2)C1)c1ccc(Cl)s1 (stereo not drawn), the “Percent Effect” value is reported as 85.82%.
With COc1ccc(F)c(CN2CCC3(CCC(=O)N(CC(N)=O)C3)CC2)c1 the “Percent Effect” value was 10.55%.
For COc1ccc(OC)c(CCNc2ncc(S(N)(=O)=O)s2)c1, the “Percent Effect” value was -19.79%.
In the case of Cc1c(C(=O)NC2(C#N)CCCC2)nnn1-c1ccccc1Cl, the “Percent Effect” value is reported as -3.476%.
In the case of CC(NC(=O)N1CCC(CO)CC1)c1csc2ccccc12 (stereo not drawn), the “Percent Effect” value is reported as -26.26%.
Cn1cccc1C(=O)N1CC[C@H]2[C@H]1CCN2CC1CCOCC1.O=C(O)C(F)(F)F was tested, and the “Percent Effect” value was -12.52%.
In the case of CC(C)OCc1nn(C)c2c1CN(Cc1cccs1)CC2.O=CO, the “Percent Effect” value is reported as 90.1%.
In the case of Cc1noc(C)c1CNC(=O)N1CCN(Cc2cscn2)CC1, the “Percent Effect” value is reported as -4.059%.
For CC(=O)N1CC2(CCCN2Cc2ccc(Cl)cc2)Cc2ccccc21 (stereo not drawn), the “Percent Effect” value was 134.6%.
In the case of CCN(CC)C(=O)[C@@H]1C[C@@H](n2cc(-c3cccc(OC)c3)nn2)CN1, the “Percent Effect” value is reported as -2.078%.
CCNC(=O)N1CCC(NC(=O)NCCc2cc(F)cc(F)c2)C1 (stereo not drawn) was tested, and the “Percent Effect” value was -1.465%.
In the case of CN1CC(C(=O)NCCc2ccc(Br)cc2F)CC1=O (stereo not drawn), the “Percent Effect” value is reported as 108.1%.
CCCn1c(C)c(CC(=O)N(C)CCOC)c2c1CC(C)(C)CC2=O was tested, and the “Percent Effect” value was -2.271%.
For CC(=O)N1CCC(c2nccnc2-c2ccc(F)cc2)CC1, the “Percent Effect” value was 97.61%.
In the case of CC1CCN(C(=O)c2cccc(CN3CCOCC3)c2)CC1, the “Percent Effect” value is reported as 117.9%.
In the case of Cn1cc(C2CC(=O)NC23CCN(Cc2ccncc2)CC3)cn1.O=C(O)C(F)(F)F.O=C(O)C(F)(F)F (stereo not drawn), the “Percent Effect” value is reported as 100.3%.
With O=C(CC1CCCC1)NCCn1ccc(-c2ccccn2)n1 the “Percent Effect” value was -10.47%.
CS(=O)(=O)N1CC[C@H]2O[C@H](C(=O)NCCc3ccccn3)CC[C@H]21.O=C(O)C(F)(F)F was tested, and the “Percent Effect” value was 2.249%.
With Cc1csc(C2CCCN(C(=O)c3cnc[nH]3)C2)n1 (stereo not drawn) the “Percent Effect” value was -6.546%.
In the case of Cc1nccn1CCC(=O)N1CCC2(CCC(=O)N(CC3CC3)C2)CC1, the “Percent Effect” value is reported as 117.2%.
COc1c(CNC2CCOc3ccccc32)c(C)nn1C (stereo not drawn) was tested, and the “Percent Effect” value was -8.703%.
For Cc1cccc(C(=O)N2CCN(S(C)(=O)=O)[C@@H]3CS(=O)(=O)C[C@@H]32)n1, the “Percent Effect” value was -7.495%.
COCC1CN(c2ccc(C)nn2)Cc2cnn(C)c21.O=C(O)C(F)(F)F.O=C(O)C(F)(F)F (stereo not drawn) was tested, and the “Percent Effect” value was 88.37%.
In the case of CC(C)CC(=O)Nc1ccc2c(c1)ncn2CC(=O)NCCN(C)C, the “Percent Effect” value is reported as 122%.
With O=C1NCCO[C@H]2CN(C(=O)Cc3ccco3)CC[C@@H]12 the “Percent Effect” value was -15.97%.
With O=C(NCCC(=O)N1CCCc2ccccc21)c1c(O)cc(F)cc1F the “Percent Effect” value was 3.729%.
For Cc1cccc(N2CCc3ncc(CNS(C)(=O)=O)n3CC2)n1.O=C(O)C(F)(F)F, the “Percent Effect” value was 88.7%.
CC(=O)NCCCc1ncnn1-c1cccc(Cl)c1 was tested, and the “Percent Effect” value was -6.102%.
Cl.Fc1cccc(CN2CCC(c3cc4ncccc4cn3)CC2)c1F was tested, and the “Percent Effect” value was 64.82%.
For CCC1=N[C@@]2(CC[C@@H]3CN(S(=O)(=O)CC(C)C)C[C@@H]32)C(=O)N1CC1CC1, the “Percent Effect” value was 6.599%.
With CC(C(=O)NCC(C)(C)c1ccc(Br)cc1)n1cncn1 (stereo not drawn) the “Percent Effect” value was 77.11%.
With Cc1nc(Cn2c3c(ccc2=O)CCN(CC2CCC2)CC3)cs1.O=C(O)C(F)(F)F.O=C(O)C(F)(F)F the “Percent Effect” value was -14.62%.
For CCc1nc(-c2noc3ccc(C(=O)NCCN(C)C)cc23)co1, the “Percent Effect” value was -6.651%.
For O=C(NCCN1CCOCC1)N(Cc1ccoc1)C1CCCCC1, the “Percent Effect” value was 0.09271%.
In the case of Cn1cc(S(=O)(=O)Nc2ccc(Cl)cn2)cc1C(N)=O, the “Percent Effect” value is reported as 6.201%.
In the case of CN1CC(c2ccccc2)CC2(CCN(C(=O)c3ccccc3)CC2)C1 (stereo not drawn), the “Percent Effect” value is reported as 1.137%.
In the case of CNc1cncc(C2CCCN2C(=O)c2ccc3oc(C)cc3c2)n1 (stereo not drawn), the “Percent Effect” value is reported as 6.468%.
CN(C)c1cccc(C(=O)N2CCn3c(nnc3-c3ccccc3)C2)c1 was tested, and the “Percent Effect” value was 0.7654%.
